Experimental data: the supplement of paper PMC11865577
Structures can show the parent of a compound that is named as a salt.

Assays:
Assay in all cases: normalised indicator fluorescence (fraction of RNA + indicator signal without compound); higher = less displacement of indicator (weaker competition)
Settings in all cases: compound concentration: 5 uM, 30 min
hsa-mir-191 loop = test system: hsa-mir-191 loop
Procedure, shortened: (§1)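 For the displacement screen, RNA and a TO-PRO-1 or TO-PRO-3 indicator were held in 20 mM phosphate pH 7.0 with 20 mM NaCl and 80 mM KCl in 96-well plates. After adding 0.25 μL of each 1 mM DMSO stock (about 5 uM final) and waiting 30 min, fluorescence was measured on an Infinite 200 PRO with excitation at 485 or 620 nm. Each value is the mean of two independent experiments, expressed as blank-subtracted indicator fluorescence relative to the no-compound RNA-plus-indicator signal.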

hsa-mir-21 loop = test system: hsa-mir-21 loop
Procedure, shortened: as §1

hsa-mir-221 loop = test system: hsa-mir-221 loop
Procedure, shortened: as §1

hsa-mir-374a loop = test system: hsa-mir-374a loop
Procedure, shortened: as §1

hsa-mir-6850 loop = test system: hsa-mir-6850 loop
Procedure, shortened: as §1

[1] = indicator: TO-PRO-1 0.1 uM, RNA concentration: 0.1 uM
[2] = indicator: TO-PRO-3 0.5 uM, RNA concentration: 0.5 uM

| Structure (SMILES) | normalised indicator fluorescence (hsa-mir-191 loop; [1]) | normalised indicator fluorescence (hsa-mir-191 loop; [2]) | normalised indicator fluorescence (hsa-mir-21 loop; [1]) | normalised indicator fluorescence (hsa-mir-21 loop; [2]) | normalised indicator fluorescence (hsa-mir-221 loop; [1]) | normalised indicator fluorescence (hsa-mir-221 loop; [2]) | normalised indicator fluorescence (hsa-mir-374a loop; [1]) | normalised indicator fluorescence (hsa-mir-374a loop; [2]) | normalised indicator fluorescence (hsa-mir-6850 loop; [1]) | normalised indicator fluorescence (hsa-mir-6850 loop; [2]) |
| --- | --- | --- | --- | --- | --- | --- | --- | --- | --- | --- |
| OC[C@H]1O[C@@H](Oc2ccc(O)cc2)[C@H](O)[C@@H](O)[C@@H]1O [Arbutin] | 0.981 | 1.07 | 1.01 | 1.03 | 1.08 | 1.04 | 1.13 | 1.04 | 0.964 | 1.07 |
| CN1CCN(c2nc(C3=C(c4c[nH]c5ccccc45)C(=O)NC3=O)c3ccccc3n2)CC1 [Sotrastaurin] | 0.995 | 1.01 | 1.13 | 1.04 | 1.03 | 0.999 | 1.19 | 1.3 | 0.954 | 0.996 |
| C[C@H](CCC(=O)NCCS(=O)(=O)O)[C@H]1CC[C@H]2[C@@H]3[C@@H](O)C[C@@H]4C[C@H](O)CC[C@]4(C)[C@H]3CC[C@]12C [Tauroursodeoxycholic Acid] | 1.03 | 1.01 | 0.892 | 1.01 | 1.02 | 1.05 | 1.06 | 1.13 | 0.975 | 1.02 |
| Oc1cc(O)c2c(c1)O[C@H](c1ccc(O)c(O)c1)[C@@H](O)C2 [(+)-Catechin Hydrate] | 0.971 | 1.07 | 0.941 | 1.02 | 1.02 | 1.13 | 1.15 | 1.22 | 0.975 | 1.09 |
| CC(=O)O[C@H]1C[C@@]2(C)[C@@H](C[C@@H](O)[C@H]3[C@@]4(C)CC[C@@H](O)[C@@H](C)[C@@H]4CC[C@@]32C)/C1=C(\CCC=C(C)C)C(=O)O [Sodium fusidate] | 1.06 | 1.05 | 0.986 | 1.07 | 1.01 | 1.03 | 1.09 | 1.11 | 0.956 | 1.02 |
| O=CN1CC/C(=C/c2ccc3c(c2)OCO3)C1=O | 1.04 | 1.04 | 0.922 | 1.01 | 1.03 | 0.986 | 1.1 | 1.08 | 1 | 1.03 |
| O=[N+]([O-])c1ccc(-c2nc(-c3ccc(F)cc3)c(-c3ccncc3)[nH]2)cc1 | 1.06 | 1.03 | 0.973 | 1.03 | 1.16 | 1.03 | 1.59 | 1.15 | 0.975 | 1.03 |
| N=C(NCCCCCCNC(=N)NC(=N)Nc1ccc(Cl)cc1)NC(=N)Nc1ccc(Cl)cc1 [Chlorhexidine] | 0.988 | 1.04 | 1.05 | 1 | 0.96 | 0.994 | 1.05 | 1.05 | 0.83 | 1.07 |
| CC(C)OC(=O)CCC/C=C\C[C@@H]1[C@@H](CC[C@@H](O)CCc2ccccc2)[C@H](O)C[C@@H]1O [Latanoprost] | 1.01 | 1.03 | 0.985 | 0.978 | 1.01 | 1.05 | 1.01 | 1.06 | 1.06 | 1.04 |
| C1CCN2C[C@@H]3C[C@@H](CN4CCCC[C@@H]34)[C@H]2C1 [(-)-Sparteine sulfate pentahydrate] | 0.913 | 1.02 | 0.863 | 1.2 | 1.09 | 1.06 | 1.14 | 1.14 | 0.921 | 1.05 |
| COc1nccnc1NS(=O)(=O)c1ccc(NC(=O)/C=C/c2ccc([N+](=O)[O-])s2)cc1 [Necrosulfonamide] | 1.12 | 1.02 | 0.985 | 1.08 | 1.01 | 1.08 | 1.05 | 1.18 | 0.886 | 1 |
| Fc1ccc(-c2nc3n(c2-c2ccncc2)CCS3)cc1 | 1.08 | 1.08 | 0.993 | 1.02 | 1.07 | 1.13 | 1.09 | 1.18 | 0.947 | 1.04 |
| CC(=O)Oc1c(C)c(C)c2c(c1C)CCC(C)(CCC[C@H](C)CCC[C@H](C)CCCC(C)C)O2 (stereo not given in full) [Vitamin E Acetate] | 1.01 | 1.05 | 0.923 | 1.04 | 1.1 | 1.05 | 1.01 | 1.02 | 0.957 | 1.02 |
| COc1nc(-c2ccc3c(c2)OCO3)n(-c2ccc(NC(=O)CSc3ccccc3)cc2)n1 [SecinH3] | 1.09 | 1.02 | 0.961 | 1.2 | 1.02 | 1.1 | 1.01 | 1.12 | 1 | 0.992 |
| CCc1cc(C(N)=S)ccn1 [Ethinamide] | 1.07 | 1.01 | 1.1 | 1.04 | 1.04 | 1.07 | 1.18 | 1.2 | 1.04 | 1.05 |
| Cc1cccc(CC(=O)N2CCc3c2ccc(-c2cn(C)c4ncnc(N)c24)c3F)n1 | 1.03 | 1.06 | 1 | 1.04 | 1.08 | 1.01 | 1.14 | 1.06 | 0.973 | 0.993 |
| O=C(O)C(O)Cc1ccc(O)c(O)c1 (stereo not given) [Sodium Danshensu] | 0.941 | 1.02 | 0.888 | 1.05 | 0.976 | 1.05 | 1.07 | 0.994 | 0.964 | 1.08 |
| Cc1cc(NC(=O)c2cccc(NC(=O)/C=C/CN(C)C)c2)ccc1Nc1nccc(-c2cccnc2)n1 | 1.03 | 1.05 | 0.972 | 1.01 | 1.04 | 1.02 | 1.08 | 1.05 | 1.06 | 0.942 |
| CNC(=O)c1ccc(C)c(-n2c(C)cc(OCc3ccc(F)cc3F)c(Br)c2=O)c1 | 1.02 | 1.03 | 1.03 | 1.02 | 1.19 | 1.05 | 1 | 1.08 | 0.914 | 1.04 |

| Structure (SMILES) | normalised indicator fluorescence (hsa-mir-191 loop; [1]) | normalised indicator fluorescence (hsa-mir-191 loop; [2]) | normalised indicator fluorescence (hsa-mir-21 loop; [1]) | normalised indicator fluorescence (hsa-mir-21 loop; [2]) | normalised indicator fluorescence (hsa-mir-221 loop; [1]) | normalised indicator fluorescence (hsa-mir-221 loop; [2]) | normalised indicator fluorescence (hsa-mir-374a loop; [1]) | normalised indicator fluorescence (hsa-mir-374a loop; [2]) | normalised indicator fluorescence (hsa-mir-6850 loop; [1]) | normalised indicator fluorescence (hsa-mir-6850 loop; [2]) |
| --- | --- | --- | --- | --- | --- | --- | --- | --- | --- | --- |
| C[S+]([O-])c1ccc(-c2nc(-c3ccc(F)cc3)c(-c3ccncc3)[nH]2)cc1 (stereo not given) | 0.969 | 1.02 | 1.05 | 1.02 | 1.01 | 1.05 | 1.07 | 1.04 | 1.08 | 1.04 |
| CCCC(C(=O)OCCN(CC)CC)(c1ccccc1)c1ccccc1 [Proadifen hydrochloride] | 1.01 | 1.04 | 0.923 | 1 | 1.08 | 1.05 | 1.16 | 1.17 | 0.941 | 1.02 |
| [I-].[K+] [Potassium iodide] | 1.06 | 1.08 | 1.11 | 1.03 | 1.08 | 1.03 | 1.21 | 1.05 | 1.07 | 1.07 |
| O=C(O)/C=C/c1ccc(Cn2ccnc2)cc1 [Ozagrel] | 0.962 | 1.05 | 0.996 | 1.03 | 1.07 | 1.05 | 1.12 | 1.19 | 0.929 | 1.03 |
| CCOc1cc(C(=O)N2CCC(N3CCN(C)CC3)CC2)ccc1Nc1ncc2c(n1)N(C1CCCC1)c1ccccc1C(=O)N2C | 1.09 | 1.04 | 0.946 | 1.01 | 1.03 | 1.01 | 1.07 | 1.1 | 0.938 | 1 |
| CN(NC(=O)CC(=O)NN(C)C(=S)c1ccccc1)C(=S)c1ccccc1 [Elesclomol] | 1.05 | 1.03 | 1.06 | 1.03 | 1.04 | 0.964 | 1.09 | 1.18 | 1.02 | 1.02 |
| CCc1oc2ccccc2c1C(=O)c1cc(Br)c(O)c(Br)c1 [Benzbromarone] | 0.976 | 1.01 | 0.927 | 1.05 | 1 | 1.09 | 1.16 | 1.34 | 0.95 | 1.04 |
| O=c1c(O)c(-c2ccccc2)oc2cc(O)cc(O)c12 [Galangin] | 1.05 | 1.08 | 1 | 1.04 | 1.03 | 1.22 | 1.11 | 1.3 | 0.971 | 1.07 |
| Cc1c(F)cc(C(=O)NC2CC2)cc1-c1ccc(C(=O)NCC(C)(C)C)cn1 [Losmapimod] | 0.997 | 1.02 | 0.887 | 1.04 | 1.07 | 1.08 | 1.06 | 1.13 | 0.95 | 1.06 |
| Cc1c(C)c2c(c(C)c1O)CC[C@@](C)(CCC[C@H](C)CCC[C@H](C)CCCC(C)C)O2 [Vitamin E] | 1.08 | 1.06 | 0.956 | 1.01 | 1.02 | 1.07 | 1.05 | 1.06 | 0.907 | 1.03 |
| O=c1cc(-c2ccc(O)cc2)oc2cc(O)cc(O)c12 [Apigenin] | 1.03 | 1.05 | 0.934 | 1 | 1.04 | 1.03 | 1.05 | 1.22 | 0.954 | 1.06 |
| CC(C)c1cc(-c2n[nH]c(=O)n2-c2ccc3c(ccn3C)c2)c(O)cc1O [Ganetespib] | 1.04 | 1.03 | 1 | 1.04 | 1.03 | 1.08 | 1.07 | 1.14 | 0.915 | 1 |
| Oc1ccc(OC2CCCCO2)cc1 (stereo not given) [Deoxyarbutin] | 1.11 | 1.06 | 1.03 | 1.06 | 1.03 | 1.1 | 1.03 | 1.13 | 0.979 | 1 |
| O=c1ccc2ccc(O)c(O)c2o1 [Daphnetin] | 1.01 | 0.873 | 1.09 | 0.941 | 0.91 | 0.965 | 1.09 | 1.03 | 1.19 | 0.881 |
| COc1c(C)cnc(Cn2cnc3c(Cl)nc(N)nc32)c1C | 1.04 | 1.04 | 0.99 | 1.04 | 1.01 | 1.06 | 1.19 | 1.09 | 1.02 | 1.05 |
| C[C@@H]1O[C@@H](Oc2c(-c3cc(O)c(O)c(O)c3)oc3cc(O)cc(O)c3c2=O)[C@H](O)[C@H](O)[C@H]1O [Myricetrin] | 0.952 | 1.05 | 0.962 | 1.07 | 0.97 | 1.09 | 1.07 | 1.17 | 0.944 | 1.08 |
| NC(=O)c1ccc(N(C(N)=O)c2c(F)cccc2F)nc1-c1ccc(F)cc1F | 0.984 | 1.01 | 0.905 | 1.02 | 1.06 | 0.999 | 1.15 | 1.19 | 0.94 | 1.03 |
| O=C(Nc1nc2ccc(NC(=O)C34CC5CC(CC(C5)C3)C4)cc2s1)c1ccccc1 | 1 | 1.02 | 0.991 | 1.02 | 1.14 | 1.05 | 1.1 | 1.06 | 0.997 | 0.982 |
